Measured values published in PubChem BioAssay.
A number with no mark means an inactive call. The source made the active and inactive calls.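 How the source made its calls, unless noted: active means mean inhibition above 46.5%, the solvent-only control mean plus 3 SD; inactive means the rest.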

Each molecule was assayed on transactivating tegument protein VP16 (Human herpesvirus 1) (assay: compounds suppressing VP16-driven luciferase signal – cell-based, luminescence, single concentration, counter-screen for SRC2 inhibitor project (AID 652007; in the data active means inhibition above about 36%)). Details: cell-based VP16 transactivation luciferase reporter, at 8.9 µM, active compounds read high.

Q: `O=C(CCCN1C(=O)/C(=C/c2ccccc2Cl)SC1=S)Nc1cccnc1` was tested. Which inhibition did it give?
A: Its inhibition is -29.3%.

Q: `Cc1ccc(C)c(N2CCN(C(=O)c3ccc4c(c3)c(C)c(C)n4C)CC2)c1` was tested. Which inhibition did it give?
A: Its inhibition is -28.6%.

Q: `O=c1[nH]sc2ccccc12` was tested. Which inhibition did it give?
A: The inhibition was 7.96%.

Q: How did the inhibition turn out when `Cc1ccc(NC(=O)C2CCC(C(C)(C)C)CC2)cc1S(=O)(=O)N1CCOCC1` (stereo not drawn) was run?
A: Its inhibition is 3.84%.

Q: `O=C(CCCN1C(=O)/C(=C/c2ccccc2Cl)SC1=S)NNC(=O)c1ccccc1` was tested. Which inhibition did it give?
A: The inhibition was 61.2% (active).

Q: How did the inhibition turn out when `O=C(NCCCN1CCOCC1)c1cc(-c2ccc(Br)cc2)on1` was run?
A: The inhibition was -7.7%.

Q: Which inhibition does the source give for `Nn1c(SCC(=O)Nc2cc(C(F)(F)F)ccc2Cl)nncc1=O` here?
A: The inhibition was 3.78%.

Q: How did the inhibition turn out when `COc1cccc(C(NC(C)=O)c2nc(-c3cccc(C#N)c3)cs2)c1` (stereo not drawn) was run?
A: The inhibition was -10.7%.

Q: With `O=C(CCCN1C(=O)/C(=C/c2cccc(Br)c2)SC1=S)NCCCN1CCOCC1` as the molecule, how does the inhibition read?
A: Its inhibition is 32.1%.

Q: For `COc1ccc(S(=O)(=O)Nc2cc(Sc3ncn[nH]3)c(O)c3ccccc23)cc1`, which inhibition is on record?
A: Its inhibition is 26.7%.

Q: Which inhibition does the source give for `COc1ccc2nc(-c3ccc(N)cc3)[nH]c2c1` here?
A: The inhibition was -62.2%.

Q: How did the inhibition turn out when `COc1ccc(C(=O)c2[nH]c(N)c(C(=O)NCCc3c[nH]c4ccccc34)c2-c2ccc(OC)c(OC)c2)cc1` was run?
A: Its inhibition is -9.46%.

Q: For `Cn1c(=O)c2[nH]c(CCCc3ccc([N+](=O)[O-])cc3)nc2n(C)c1=O`, which inhibition is on record?
A: The inhibition was -19.8%.

Q: With `CN1/C(=C/C=C/c2n(C)c3cc([N+](=O)[O-])c([N+](=O)[O-])cc3[n+]2C)C(C)(C)c2ccccc21` as the molecule, how does the inhibition read?
A: Its inhibition is 3.99%.

Q: For `CC(OC(=O)C1=COCCO1)C(=O)Nc1ccc(Cl)cn1` (stereo not drawn), which inhibition is on record?
A: Its inhibition is -6.28%.

Q: `CN(C)Cc1ccc(-c2nc3cccc4c3n2CCNC4=O)cc1` was tested. Which inhibition did it give?
A: Its inhibition is -27.9%.

Q: `COCc1ccc(C(=O)N2CCC(CCC(=O)Nc3cccc(C)c3)CC2)s1` was tested. Which inhibition did it give?
A: The inhibition was 27.4%.

Q: How did the inhibition turn out when `O=C(O)c1ccccc1C=NN1CCCCCC1` was run?
A: Its inhibition is -9.35%.

Q: For `COc1ccc(/C=C2\SC(=S)N(CCCC(=O)N3CCN(C)CC3)C2=O)cc1`, which inhibition is on record?
A: Its inhibition is -11.9%.

Q: How did the inhibition turn out when `COc1ccc(NC(=O)COc2coc(CN3CCN(c4ccccc4)CC3)cc2=O)cc1` was run?
A: Its inhibition is -6.47%.

Q: Which inhibition does the source give for `CCOC(=O)C1=CCN(S(=O)(=O)c2ccccc2C)C1c1ccc(Cl)c(Cl)c1` (stereo not drawn) here?
A: Its inhibition is -18.3%.

Q: `O=c1oc2ccc(C#CC3(O)CCCCC3)cc2cc1-n1cc(-c2ccccn2)nn1` was tested. Which inhibition did it give?
A: Its inhibition is -8.43%.

Q: With `Cn1cnnc1SCC(=O)NC1CCCC1` as the molecule, how does the inhibition read?
A: The inhibition was -4.24%.

Q: With `O=C1C=CC(=O)C(CNc2ccc(C(=O)OCc3ccccc3)cc2)=C1` as the molecule, how does the inhibition read?
A: The inhibition was 38.2% (active).

The molecules below were run against Nuclear receptor coactivator 2 (Homo sapiens) (UniProt Q15596) (assay: inhibition of GAL4-SRC2 driven luciferase expression – cell-based, luminescence, HEK293, triplicate, confirmation (AID 652008;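 further: 0% = DMSO-treated cells and 100% = Gossypol at 36 µM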)). Details: HEK293 GAL4-SRC2 luciferase reporter, at 8.9 µM, active compounds read high.
Chain of Nuclear receptor coactivator 2 (Homo sapiens) (Q15596 whole entry, looked up, the tested form may be a part): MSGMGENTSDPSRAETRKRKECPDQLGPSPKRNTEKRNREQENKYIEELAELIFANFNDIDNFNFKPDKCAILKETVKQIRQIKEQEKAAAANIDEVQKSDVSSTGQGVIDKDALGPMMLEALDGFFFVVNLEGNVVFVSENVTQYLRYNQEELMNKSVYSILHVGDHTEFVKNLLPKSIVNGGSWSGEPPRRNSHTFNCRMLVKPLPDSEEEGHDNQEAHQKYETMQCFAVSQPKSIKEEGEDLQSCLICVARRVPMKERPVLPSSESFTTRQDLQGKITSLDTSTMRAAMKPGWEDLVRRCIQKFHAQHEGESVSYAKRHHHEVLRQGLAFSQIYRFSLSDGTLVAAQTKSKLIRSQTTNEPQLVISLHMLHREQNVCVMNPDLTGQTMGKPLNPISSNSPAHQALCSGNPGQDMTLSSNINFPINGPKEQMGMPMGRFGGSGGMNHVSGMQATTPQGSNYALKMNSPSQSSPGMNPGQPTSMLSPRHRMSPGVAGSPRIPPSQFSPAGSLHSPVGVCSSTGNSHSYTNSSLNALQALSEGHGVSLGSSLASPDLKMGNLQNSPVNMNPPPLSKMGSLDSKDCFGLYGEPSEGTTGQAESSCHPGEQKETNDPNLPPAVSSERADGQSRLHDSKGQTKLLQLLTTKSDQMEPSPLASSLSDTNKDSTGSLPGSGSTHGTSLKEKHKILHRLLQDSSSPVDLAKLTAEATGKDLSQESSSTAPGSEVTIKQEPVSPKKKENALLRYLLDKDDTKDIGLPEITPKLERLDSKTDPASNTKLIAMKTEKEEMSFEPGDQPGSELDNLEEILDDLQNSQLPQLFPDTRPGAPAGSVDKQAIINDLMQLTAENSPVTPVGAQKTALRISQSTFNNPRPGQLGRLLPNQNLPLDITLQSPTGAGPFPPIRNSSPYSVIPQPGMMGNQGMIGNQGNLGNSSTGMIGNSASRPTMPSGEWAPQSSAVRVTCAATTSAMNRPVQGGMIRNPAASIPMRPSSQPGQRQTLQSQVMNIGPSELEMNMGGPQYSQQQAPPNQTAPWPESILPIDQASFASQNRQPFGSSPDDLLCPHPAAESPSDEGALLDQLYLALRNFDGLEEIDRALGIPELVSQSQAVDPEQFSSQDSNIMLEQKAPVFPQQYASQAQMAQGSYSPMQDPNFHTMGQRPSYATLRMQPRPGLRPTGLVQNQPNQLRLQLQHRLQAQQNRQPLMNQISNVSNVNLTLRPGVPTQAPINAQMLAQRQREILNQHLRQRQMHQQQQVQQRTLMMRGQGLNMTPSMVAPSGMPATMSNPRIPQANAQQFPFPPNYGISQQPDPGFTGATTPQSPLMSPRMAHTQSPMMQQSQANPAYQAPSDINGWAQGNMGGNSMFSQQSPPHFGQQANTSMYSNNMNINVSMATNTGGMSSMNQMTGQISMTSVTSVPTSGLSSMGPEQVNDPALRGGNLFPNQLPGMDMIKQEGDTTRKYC

Q: How did the inhibition turn out when `O=C(CNC(=O)c1ccc2c(c1)OCO2)Nc1cccc(Br)c1` was run?
A: The inhibition was -16.3%.

Q: Which inhibition does the source give for `CCOC(=O)C1CCCN(C(=O)c2ccc3c(c2)N(C)C(=O)/C(=C/c2ccccc2Cl)S3)C1` (stereo not drawn) here?
A: Its inhibition is 23.8%.

Q: With `COC(=O)[C@H]1C[C@@]2(c3ccccc3)c3ccccc3N(S(=O)(=O)c3ccccc3)[C@H]2N1` as the molecule, how does the inhibition read?
A: Its inhibition is 18.3%.

Q: For `O=S(=O)(c1cccc2cnccc12)N1CCNCC1`, which inhibition is on record?
A: The inhibition was 48.1% (active).

Q: How did the inhibition turn out when `CCOC(=O)C1=C[C@@H](c2ccccc2)N(S(=O)(=O)c2ccc(C)cc2)[C@H]1c1ccc(F)cc1` was run?
A: Its inhibition is -5.87%.

Q: For `CN(c1ccccc1)S(=O)(=O)c1ccc(Cl)c(C(=O)Nc2ccncc2)c1`, which inhibition is on record?
A: Its inhibition is 29.7%.

Q: Which inhibition does the source give for `Cc1ccc(/C=C2\SC(=S)N(CCCC(=O)Nc3ccccc3C(=O)O)C2=O)cc1` here?
A: Its inhibition is 59.4% (active).

Q: How did the inhibition turn out when `Cn1c(=O)c2c(ncn2CCOc2cccc(Br)c2)n(C)c1=O` was run?
A: Its inhibition is 2.64%.

Q: How did the inhibition turn out when `Cn1nnnc1Sc1ncnc2scc(-c3ccsc3)c12` was run?
A: The inhibition was 45%.

Q: For `CCOC(=O)Cn1c(=O)c2c(nc(N3CCCCC3)n2Cc2ccccc2)n(C)c1=O`, which inhibition is on record?
A: The inhibition was 4.93%.

Q: For `CC(C)CC(NC(=O)c1ccco1)C(=O)Nc1ccc2c(c1)OCCO2` (stereo not drawn), which inhibition is on record?
A: The inhibition was 7.27%.

Q: Which inhibition does the source give for `NCCOc1ccc(C2CCCCC2)cc1` here?
A: The inhibition was 23%.

Q: `COc1ccc2c(c1)CCCN2C(=O)C1CCCN(S(=O)(=O)c2ccc(C(C)(C)C)cc2)C1` (stereo not drawn) was tested. Which inhibition did it give?
A: The inhibition was 15.7%.

Q: With `COc1ccc(Cl)cc1C(=O)Nc1nc2ccccc2[nH]1` as the molecule, how does the inhibition read?
A: Its inhibition is 10.7%.

Q: How did the inhibition turn out when `O=C(O)C1(Nc2ccc(Br)cc2)CCCC1` was run?
A: Its inhibition is -11.7%.

Q: Which inhibition does the source give for `O=C(CCCN1C(=O)/C(=C/c2ccccc2Cl)SC1=S)Nc1cccnc1` here?
A: The inhibition was -4.66%.

Q: With `Cc1ccc(C)c(N2CCN(C(=O)c3ccc4c(c3)c(C)c(C)n4C)CC2)c1` as the molecule, how does the inhibition read?
A: The inhibition was 3.19%.

Q: Which inhibition does the source give for `O=c1[nH]sc2ccccc12` here?
A: The inhibition was 8.22%.

Q: How did the inhibition turn out when `Cc1ccc(NC(=O)C2CCC(C(C)(C)C)CC2)cc1S(=O)(=O)N1CCOCC1` (stereo not drawn) was run?
A: The inhibition was 12.3%.

Q: `O=C(CCCN1C(=O)/C(=C/c2ccccc2Cl)SC1=S)NNC(=O)c1ccccc1` was tested. Which inhibition did it give?
A: The inhibition was 73% (active).

Q: `O=C(NCCCN1CCOCC1)c1cc(-c2ccc(Br)cc2)on1` was tested. Which inhibition did it give?
A: The inhibition was 13.1%.

Q: `Nn1c(SCC(=O)Nc2cc(C(F)(F)F)ccc2Cl)nncc1=O` was tested. Which inhibition did it give?
A: Its inhibition is -1.26%.

Q: For `COc1cccc(C(NC(C)=O)c2nc(-c3cccc(C#N)c3)cs2)c1` (stereo not drawn), which inhibition is on record?
A: The inhibition was -26.2%.

Q: For `O=C(CCCN1C(=O)/C(=C/c2cccc(Br)c2)SC1=S)NCCCN1CCOCC1`, which inhibition is on record?
A: The inhibition was 10.6%.

Q: `COc1ccc(S(=O)(=O)Nc2cc(Sc3ncn[nH]3)c(O)c3ccccc23)cc1` was tested. Which inhibition did it give?
A: Its inhibition is 10.1%.

Q: How did the inhibition turn out when `COc1ccc2nc(-c3ccc(N)cc3)[nH]c2c1` was run?
A: Its inhibition is 49.5% (active).

Q: `COc1ccc(C(=O)c2[nH]c(N)c(C(=O)NCCc3c[nH]c4ccccc34)c2-c2ccc(OC)c(OC)c2)cc1` was tested. Which inhibition did it give?
A: Its inhibition is -4.51%.

Q: With `Cn1c(=O)c2[nH]c(CCCc3ccc([N+](=O)[O-])cc3)nc2n(C)c1=O` as the molecule, how does the inhibition read?
A: Its inhibition is 5.32%.

Q: With `CN1/C(=C/C=C/c2n(C)c3cc([N+](=O)[O-])c([N+](=O)[O-])cc3[n+]2C)C(C)(C)c2ccccc21` as the molecule, how does the inhibition read?
A: Its inhibition is -3.59%.

Q: Which inhibition does the source give for `CC(OC(=O)C1=COCCO1)C(=O)Nc1ccc(Cl)cn1` (stereo not drawn) here?
A: Its inhibition is -20.4%.

Q: With `CN(C)Cc1ccc(-c2nc3cccc4c3n2CCNC4=O)cc1` as the molecule, how does the inhibition read?
A: The inhibition was 6.56%.

Q: Which inhibition does the source give for `COCc1ccc(C(=O)N2CCC(CCC(=O)Nc3cccc(C)c3)CC2)s1` here?
A: The inhibition was 46.9% (active).

Q: With `O=C(O)c1ccccc1C=NN1CCCCCC1` as the molecule, how does the inhibition read?
A: Its inhibition is -24.3%.

Q: How did the inhibition turn out when `COc1ccc(/C=C2\SC(=S)N(CCCC(=O)N3CCN(C)CC3)C2=O)cc1` was run?
A: The inhibition was 2.68%.

Q: With `COc1ccc(NC(=O)COc2coc(CN3CCN(c4ccccc4)CC3)cc2=O)cc1` as the molecule, how does the inhibition read?
A: Its inhibition is -1.96%.

Q: How did the inhibition turn out when `CCOC(=O)C1=CCN(S(=O)(=O)c2ccccc2C)C1c1ccc(Cl)c(Cl)c1` (stereo not drawn) was run?
A: Its inhibition is -14%.

Q: How did the inhibition turn out when `O=c1oc2ccc(C#CC3(O)CCCCC3)cc2cc1-n1cc(-c2ccccn2)nn1` was run?
A: The inhibition was -3.27%.

Q: `Cn1cnnc1SCC(=O)NC1CCCC1` was tested. Which inhibition did it give?
A: Its inhibition is -19.9%.

Q: For `O=C1C=CC(=O)C(CNc2ccc(C(=O)OCc3ccccc3)cc2)=C1`, which inhibition is on record?
A: The inhibition was 39.2%.
